Where “and” joins values, the source holds several entries; their conditions need not be identical. Equal values may be shown once. About 83,000 compounds went through this panel and 20% of them were active in at least one assay; those are over-represented in the sample as a whole.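 Assay: single dose, 48 h. Readout: percent growth (0 = no net growth; negative = cell death). Active: <10.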 A number with no mark means an inactive call. Calls of active or inactive are those of the source.
Tested on: MDA-MB-468 breast
Assay: NCI-60 one-dose screen, 48 h (100 = growth as untreated, 0 = no growth, -100 = all killed)

## CC(C)(C)OOC(=O)/C=C\C(=O)OOC(C)(C)C
10 µM unless noted
  growth: 108%

## Nc1cccnc1
10 µM unless noted
  growth: 130%

## N#C[Se]Cc1cc(-c2ccccc2)n(-c2ccc(S(N)(=O)=O)cc2)n1
10 µM unless noted
  growth: -66.1% (active)

## CC(=O)Oc1ccc(Cl)cc1
10 µM unless noted
  growth: 93.6%

## CC[C@H](C)[C@H](NC(=O)c1cccn1C)C(=O)N(C)[C@H](C[C@@H](OC(C)=O)c1nc(C(=O)N[C@@H](Cc2ccccc2)C[C@H](C)C(=O)OC)cs1)C(C)C
10 µM unless noted
  growth: 25.9%

## CN[C@@]1(c2ccccc2Cl)CCCC[C@@H]1NCC1CCCO1 (stereo partly specified)
10 µM unless noted
  growth: 96.3%

## CNC(=O)CCl
10 µM unless noted
  growth: 100%

## CC(C)[C@]12O[C@H]1[C@@H]1O[C@]13[C@]1(O[C@H]1C[C@H]1C4=C(CC[C@@]13C)C(=O)OC4)[C@@H]2OC(=O)OC(C)(C)C
10 µM unless noted
  growth: -48.4% (active)

## Cc1cc(NC(=O)CCc2ccc(N3C(N)=NC(N)=NC3(C)C)cc2)ccc1S(=O)(=O)F
10 µM unless noted
  growth: 32.4%

## CCOc1c(Cl)cc(CNC(C)C(O)c2ccccc2)cc1OC (stereo unspecified)
10 µM unless noted
  growth: 32.5%

## CCCCn1c(=O)c(C(=O)NCc2ccccc2Cl)c(O)c2ccccc21
10 µM unless noted
  growth: 70.6%

## CCCC[C@H](NC(=O)[C@H]1CCCCN1C)C(=O)N(C)[C@H](C[C@@H](OC(C)=O)c1nc(C(=O)N[C@@H](Cc2ccccc2)C[C@H](C)C(=O)OCC)cs1)C(C)C
10 µM unless noted
  growth: 31.2%

## O=C(N/N=C\c1ccc(N(CCCl)CCCl)cc1Cl)c1cccnc1
10 µM unless noted
  growth: -69.6% (active)

## CC(C)OC(=S)[S-].[Au+].c1ccc([PH+](c2ccccc2)c2ccccc2)cc1
10 µM unless noted
  growth: -32.3% (active)

## CC/C(=C/c1ccc(OC)cc1OC)[N+](=O)[O-]
10 µM unless noted
  growth: -6.94% (active)

## C=CCC1(CC)C(=O)NC(=S)NC1=O
10 µM unless noted
  growth: 97.4%

## CC[C@H](C)[C@H](NC(=O)[C@H]1CCCCN1C)C(=O)N(C)[C@H](CC(=O)c1nc(C(=O)N[C@@H](Cc2ccccc2)C[C@H](C)C(=O)O)cs1)C(C)C
10 µM unless noted
  growth: 62.3%

## C=CC[Se]C(=O)c1ccccc1OC(C)=O
10 µM unless noted
  growth: -16.6% (active)

## O=C(N/N=C/c1ccc([N+](=O)[O-])o1)c1cc([N+](=O)[O-])cc([N+](=O)[O-])c1O
10 µM unless noted
  growth: 92.1%

## CCOC(=O)C(NC(=O)C(Cc1ccc(N(CCCl)CCCl)cc1)NC(C)=O)C(C)C (stereo unspecified)
10 µM unless noted
  growth: 92.3%

## C[C@]12CC[C@H]3[C@@H](C[C@@H]4SC(Nc5ccccc5)=N[C@@]45CC(O)CC[C@]35C)[C@@H]1CCC2O (stereo partly specified)
10 µM unless noted
  growth: -1% (active)

## C[CH2][Sn]([CH2]C)([CH2]C)[NH]S(=O)(=O)c1ccc(C)cc1
10 µM unless noted
  growth: 114%

## NC(Cc1ccccc1)c1ccccc1 (stereo unspecified)
10 µM unless noted
  growth: 107% and 105%

## COc1cc(C=C2c3ccccc3C(=O)c3ccccc32)ccc1OCCCCOc1cc2c(cc1OC)C(=O)N1CCCC1C=N2 (stereo unspecified)
10 µM unless noted
  growth: -75.4% (active)

## Clc1ccc(CSC(Cn2ccnc2)c2ccc(Cl)cc2Cl)cc1 (stereo unspecified)
10 µM unless noted
  growth: -2.39% (active)

## CC(=O)OC1CC2(O)C(CCC3(C)C(c4ccc(=O)oc4)CCC32O)C2(C)CCC(OC3OC(CO)C(O)C(O)C3O)C=C12 (stereo unspecified)
10 µM unless noted
  growth: -34.6% (active)

## O=S(=O)(O)c1ccc(-c2ccc([As](=O)(O)O)cc2)cc1
10 µM unless noted
  growth: 105%

## N#CC1C(C#N)C2CCC1C1C2N1c1ccccc1 (stereo unspecified)
10 µM unless noted
  growth: 102%

## CN1CCN(C(=O)COc2ccc(/C=C3\CC4C5CC=C6CC(Cl)CCC6(C)C5CCC4(C)C3=O)cc2)CC1 (stereo unspecified)
10 µM unless noted
  growth: 66.6%

## [Cl][Hg][c]1ccc2ccccc2c1
10 µM unless noted
  growth: -83.2% (active)

## CC(C)=CCC[C@H](C(=O)O)[C@@H]1CC[C@]2(C)C3=C(CC[C@@]12C)[C@@]1(C)CC[C@H](O)C(C)(C)[C@@H]1CC3
10 µM unless noted
  growth: 107%

## CC(=O)[O][Hg][c]1c(C)c(C)cc(C)c1C
10 µM unless noted
  growth: -79.4% (active)

## O=C1C2C(C(=O)[N]1[Hg][c]1cccs1)C1(Cl)C(Cl)=C(Cl)C2(Cl)C1(Cl)Cl (stereo unspecified)
10 µM unless noted
  growth: -83.7% (active)

## CC[C@H](C)[C@H](NC(=O)[C@H]1CCCCN1C)C(=O)N(C)[C@H](C(=O)NC12CC(C(=O)N[C@@H](Cc3ccccc3)C[C@H](C)C(=O)OC)(C1)C2)C(C)C
10 µM unless noted
  growth: 116%

## CN1CCC2(CC1)C(C#N)C(=O)NC(=O)C2C#N (stereo unspecified)
10 µM unless noted
  growth: 102%

## CC1(C)CC(=O)CC(C)(C)N1N=O
10 µM unless noted
  growth: 124%

## CCC[CH2][Sn]([CH2]CCC)([CH2]CCC)[O]C(=O)c1ccc(Cl)cc1Cl
10 µM unless noted
  growth: -80.7% (active)

## CC(=O)OCC1OC([S-])C(OC(C)=O)C(OC(C)=O)C1OC(C)=O.[Au+].c1ccc(CN2[CH-]N(Cc3ccccc3)C(c3ccccc3)=C2c2ccccc2)cc1
4.75 µM
  growth: -23.8% (active)
10 µM
  growth: -41.9% (active)

## S=C(SSC(=S)N1CCCCC1)N1CCCCC1
10 µM
  growth: 98.1%
100 µM
  growth: -62.8% (active)

Reference: PubChem BioAssay (NCI)
